Where a name gives a salt, the structure may show the parent alone.

This assay relates to Haemophilus parainfluenzae. Put plainly: growth AUC normalised to DMSO control (fraction of control); higher = less growth inhibition, active = hit call of the paper. The note with it: 20 µM. In short, it runs like this:
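Three biological replicates were carried out, with OD578 read hourly for 24 h. Before inoculation at a starting OD578 of 0.01, pathogens were passaged anaerobically twice; plates were pre-reduced mGAM containing 20 μM compound and 1% DMSO, sealed with breathable membranes, and the Haemophilus parainfluenzae medium carried added hemin and NAD. Area under each growth curve was calculated by the trapezoidal rule up to the exponential-to-stationary transition and normalised to DMSO controls on the same plate.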
For `CCc1cc(C(N)=S)ccn1` [Ethionamide], the “growth AUC normalised to DMSO control” value was 0.983 (inactive).

Consider `N=C(N)c1ccc(OCCCCCOc2ccc(C(=N)N)cc2)cc1` [Pentamidine isethionate], for which the “growth AUC normalised to DMSO control” value was 0.946 (inactive).

Take `CC(CN(C)C)CN1c2ccccc2Sc2ccccc21` (stereo unspecified) [Trimeprazine tartrate]: the “growth AUC normalised to DMSO control” value is 0.94 (inactive).

Turning to `COc1cc(N)c(Cl)cc1C(=O)NC1CCN(CCCOc2ccc(F)cc2)CC1OC` (stereo unspecified) [Cisapride], the “growth AUC normalised to DMSO control” value is 1.03 (inactive).

Take `CC1CNc2c(cccc2S(=O)(=O)N[C@@H](CCCNC(=N)N)C(=O)N2CC[C@@H](C)C[C@@H]2C(=O)O)C1` (stereo partly specified) [Argatroban]: the “growth AUC normalised to DMSO control” value was 1.04 (inactive).

In the case of `Cc1cn[nH]c1` [Fomepizole], the “growth AUC normalised to DMSO control” value is 0.954 (inactive).

As for `CC[C@@]1(O)C(=O)OCc2c1cc1n(c2=O)Cc2cc3c(CN(C)C)c(O)ccc3nc2-1` [Topotecan], the “growth AUC normalised to DMSO control” value was 0.984 (inactive).

As for `CCN[C@H]1CN(CCCOC)S(=O)(=O)c2sc(S(N)(=O)=O)cc21` [Brinzolamide], the “growth AUC normalised to DMSO control” value was 0.946 (inactive).

For the molecule `Nc1nc(=O)c2nc(CNc3ccc(C(=O)N[C@@H](CCC(=O)O)C(=O)O)cc3)cnc2[nH]1` [Folic acid], the “growth AUC normalised to DMSO control” value was 0.978 (inactive).

With `C#C[C@]1(OC(C)=O)CC[C@H]2[C@@H]3CCC4=C[C@@H](OC(C)=O)CC[C@@H]4[C@H]3CC[C@@]21C` [Ethynodiol diacetate], the “growth AUC normalised to DMSO control” value was 0.974 (inactive).

Turning to `CC(=O)N(CC(O)CO)c1c(I)c(C(=O)NCC(O)CO)c(I)c(C(=O)NCC(O)CO)c1I` (stereo unspecified) [Iohexol], the “growth AUC normalised to DMSO control” value was 0.981 (inactive).

Regarding `O=c1[nH]c(=O)n([C@H]2C[C@H](O)[C@@H](CO)O2)cc1I` [Idoxuridine], the “growth AUC normalised to DMSO control” value is 0.942 (inactive).

For `CC[N+](CC)(CC)CCC(O)(c1ccccc1)C1CCCCC1` (stereo unspecified) [Tridihexethyl chloride], the “growth AUC normalised to DMSO control” value was 1.05 (inactive).

With `COc1cccc2c1C(=O)c1c(O)c3c(c(O)c1C2=O)C[C@@](O)(C(=O)CO)C[C@@H]3O[C@H]1C[C@H](N)[C@H](O)[C@H](C)O1` [Doxorubicin hydrochloride], the “growth AUC normalised to DMSO control” value was 0.979 (inactive).

Take `C#C[C@]1(O)CC[C@H]2[C@@H]3CCC4=CC(=O)CC[C@@H]4[C@H]3CC[C@@]21CC` [(D-) Norgestrel]: the “growth AUC normalised to DMSO control” value is 0.969 (inactive).

Take `NCc1ccc(S(N)(=O)=O)cc1` [Mafenide hydrochloride]: the “growth AUC normalised to DMSO control” value is 1 (inactive).

In the case of `NCCc1cc[nH]n1` [Betazole hydrochloride], the “growth AUC normalised to DMSO control” value was 1 (inactive).

As for `CCCCCN(C)CCC(O)(P(=O)(O)O)P(=O)(O)O` [Ibandronate sodium], the “growth AUC normalised to DMSO control” value was 0.995 (inactive).

Take `CNCCC(Oc1ccc(C(F)(F)F)cc1)c1ccccc1` (stereo unspecified) [Fluoxetine hydrochloride]: the “growth AUC normalised to DMSO control” value was 1 (inactive).

With `CO[C@@H]1[C@@H](O[C@@H]2O[C@H](C)[C@@H](O[C@H]3C[C@@](C)(O)[C@@H](OC(=O)CC(C)C)[C@H](C)O3)[C@H](N(C)C)[C@H]2O)[C@@H](CC=O)C[C@@H](C)[C@@H](O)/C=C/C=C/C[C@@H](C)OC(=O)C[C@H]1OC(C)=O` [Josamycin], the “growth AUC normalised to DMSO control” value was 0.0327 (active).

Consider `NS(=O)(=O)c1cc(Cl)c(Cl)c(S(N)(=O)=O)c1` [Dichlorphenamide], for which the “growth AUC normalised to DMSO control” value is 1.03 (inactive).

In the case of `Oc1c(Cl)cc(Cl)c(Cl)c1Cc1c(O)c(Cl)cc(Cl)c1Cl` [Hexachlorophene], the “growth AUC normalised to DMSO control” value was 0.0305 (active).

`CCN(CC)C(=O)c1ccc(O)c(OC)c1` [Ethamivan]: the “growth AUC normalised to DMSO control” value was 1.03 (inactive).

With `Cn1c(=O)c2c(ncn2CC(O)CO)n(C)c1=O` (stereo unspecified) [Diprophylline], the “growth AUC normalised to DMSO control” value is 0.994 (inactive).

For `CCCCC(CC)CNC(=N)NC(=N)NCCCCCCNC(=N)NC(=N)NCC(CC)CCCC` (stereo unspecified) [Alexidine dihydrochloride], the “growth AUC normalised to DMSO control” value is 0.861 (inactive).

Consider `COc1ccc2[nH]cc(CCNC(C)=O)c2c1` [Melatonin], for which the “growth AUC normalised to DMSO control” value is 0.966 (inactive).

As for `CCN(CC)CCOC(=O)C(Cc1cccc2ccccc12)CC1CCCO1` (stereo unspecified) [Nafronyl oxalate], the “growth AUC normalised to DMSO control” value was 1.28 (inactive).

For the molecule `CCCCC[C@H](O)/C=C/[C@H]1[C@H](O)CC(=O)[C@@H]1CCCCCCC(=O)O` [Alprostadil], the “growth AUC normalised to DMSO control” value was 0.903 (inactive).

Turning to `CN(C)CCN(Cc1cccs1)c1ccccn1` [Methapyrilene hydrochloride], the “growth AUC normalised to DMSO control” value was 0.983 (inactive).

With `CC/C(=C(/CC)c1ccc(O)cc1)c1ccc(O)cc1` [Diethylstilbestrol], the “growth AUC normalised to DMSO control” value was 1.01 (inactive).

On to `CN(CCCCCCCCCCN(C)C(=O)Oc1cccc([N+](C)(C)C)c1)C(=O)Oc1cccc([N+](C)(C)C)c1` [Demecarium bromide], for which the “growth AUC normalised to DMSO control” value is 0.923 (inactive).

The record behind these values is the supplement of paper PMC12350171.
